An excerpt weighted towards active compounds, which were near 0.41% of everything screened.
CXXC DNA block: blocks binding of human MLL CXXC domain to DNA | Q03164 | MLL-CXXC / FITC-HOXA9 DNA fluorescence polarization | Potency, µM (highest dose often 115 µM), for the others: top-dose activity change, negative = inhibition, actives largely listed as inhibitors | 290,000 tested, 0.037% active | AID 2662; active means well fitted inhibition curve with a large enough effect in the polarisation, with a control signal flat, not every such curve was filed as active; inconclusive means small, poorly fitted or top-dose-only effect, or effect the other way, or a change in a side signal; inactive means no such curve, though single readings can be large or run the other way; the % refers to the polarisation; further: potency means the concentration at half of the fitted maximal effect
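Purified MLL-CXXC (added from a 7 uM solution) was preincubated 5 min at ambient with pinned compounds in 50 mM Tris-HCl pH 7.5, 50 mM NaCl, 1 mM DTT, 0.05% BSA. Fluorescein-labeled HOX-A9 DNA (50 nM solution) followed, 30 min, then polarization read.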
Menin MLL FP TR: menin-MLL binding inhibition, Texas Red mutant peptide. Potency, µM (titrated, usually from 61.6 µM), without a hit: at the highest dose FP activity change, negative = inhibition, most hits filed as inhibitors. 270,000 tested, 0.23% active. O00255. AID 1768. Menin + Texas Red MLL mutant peptide, fluorescence polarization; active means well fitted inhibition curve with a large enough effect in the polarisation, with a control signal flat, not every such curve was filed as active; inconclusive means small, poorly fitted or top-dose-only effect, or effect the other way, or a change in a side signal; inactive means no such curve, though single readings can be large or run the other way; the % refers to the polarisation; further: potency means the concentration at half of the fitted maximal effect; % of control where 0% means no effect
Target sequence (O00255 whole entry, looked up): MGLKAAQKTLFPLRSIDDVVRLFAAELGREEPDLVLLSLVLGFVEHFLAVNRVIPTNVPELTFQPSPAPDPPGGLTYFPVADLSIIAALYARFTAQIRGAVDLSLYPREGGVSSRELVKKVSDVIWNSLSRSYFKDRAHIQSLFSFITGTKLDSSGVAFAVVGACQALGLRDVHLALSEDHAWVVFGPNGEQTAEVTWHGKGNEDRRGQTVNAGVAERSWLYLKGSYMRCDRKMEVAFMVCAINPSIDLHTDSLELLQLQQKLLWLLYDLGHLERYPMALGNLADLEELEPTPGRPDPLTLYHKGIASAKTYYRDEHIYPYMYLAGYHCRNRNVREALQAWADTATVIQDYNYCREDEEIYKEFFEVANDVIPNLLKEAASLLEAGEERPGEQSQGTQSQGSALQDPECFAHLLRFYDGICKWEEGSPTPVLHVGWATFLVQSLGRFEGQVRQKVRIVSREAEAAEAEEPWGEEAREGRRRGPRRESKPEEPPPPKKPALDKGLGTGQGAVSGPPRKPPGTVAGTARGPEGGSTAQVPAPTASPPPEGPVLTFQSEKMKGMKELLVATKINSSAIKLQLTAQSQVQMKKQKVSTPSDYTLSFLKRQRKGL
PKM2 activator: activators of human pyruvate kinase M2 | P14618 | purified PKM2, Kinase-Glo ATP luminescence, activation; response scale: 0% is enzyme alone, no compound | Potency, µM (doses to about 57.5 µM), for the others: at the top dose activation, hits mostly activators | 260,000 tested, 0.34% active | AID 1631; active means well fitted activation curve with a large enough effect; inconclusive means small, poorly fitted or top-dose-only effect; inactive means no such curve, though single readings can be large or run the other way; further: potency means the concentration at half of the fitted maximal effect; on the % scale 0 is the no-effect control and ±100 the full control effect; nearly all actives have a fitted effect of over 55% in size
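Purified hPK-M2 (>95% pure) converted ADP (0.1 mM final) to ATP with 0.5 mM PEP in 50 mM imidazole pH7.2, KCl, MgCl2, Tween 20, BSA; 1 h at room temperature. ATP detected by Kinase-Glo luminescence.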
Menin MLL FP FL: displaces fluorescein MLL peptide from human menin. Fluorescence polarization, fluorescein-MLL peptide displacement from menin. FP activity change, % at 61.4 µM. 290,000 tested, under 10 active. AID 1766; active means well fitted curve in the direction sought with a large enough effect in the polarisation, not every such curve was filed as active; inconclusive means small, poorly fitted or top-dose-only effect, or effect the other way, or a change in a side signal; inactive means no such curve, though single readings can be large or run the other way; the % refers to the polarisation; further: % of control where 0% means no effect
Numbers without * were called inactive; [ ] = another dose, or the depositor's remark.

`COc1cccc(NC(=O)CSc2ccc3nnc(-c4ccccn4)n3n2)c1` gave CXXC DNA block 16.8% and PKM2 activator 23.4%.
Screening CCN(CC)c1ccc(N=C2C(=O)Nc3ccccc32)cc1 returned CXXC DNA block -1.7%, Menin MLL FP TR 22.4µM* and Menin MLL FP FL 0.3.
`O=C(Cc1cccs1)N1CCN(S(=O)(=O)c2ccccc2)CC1` gave CXXC DNA block 7.5%, Menin MLL FP TR -22.7%, PKM2 activator 26.5% and Menin MLL FP FL 2.5.
For COC(=O)[C@@]1(Cc2ccc(OC)cc2)[C@H]2c3cc(C(=O)N(C)C)n(Cc4ccc(C)o4)c3C[C@H]2CN1C(=O)c1ccccc1 the results were Menin MLL FP TR -10.0%, PKM2 activator 8.91µM* and Menin MLL FP FL 10.4.
Screening CCCn1c(C)nc2c(NC3CCCCC3)nc(C)nc21 returned Menin MLL FP TR 1.0%, PKM2 activator -0.2% and Menin MLL FP FL 3.2.
COc1cc(C(c2nnnn2C(C)(C)C)N2CCN(c3nc4ccccc4s3)CC2)ccc1O (stereo unspecified) was read as CXXC DNA block -1.6%, Menin MLL FP TR 10.8%, PKM2 activator 25.1µM* and Menin MLL FP FL -1.2.
For FC(F)OC(Cl)C(F)(F)F (stereo unspecified) the results were CXXC DNA block 1.2%, Menin MLL FP TR -17.8% and Menin MLL FP FL inconclusive.
O=C(CCCc1c[nH]c2ccccc12)N1CCN(S(=O)(=O)c2cccs2)CC1 was read as CXXC DNA block 2.5%, Menin MLL FP TR 10.5%, PKM2 activator 1.58µM* and Menin MLL FP FL 1.5.
For C=CCOC(=O)N[C@@H](c1ccc(Br)cc1)C(C(C)=O)C(C)=O the results were Menin MLL FP TR 8.8% and Menin MLL FP FL 2.9.
COc1ccc(OC)c2sc(NC(=O)c3ccc(S(=O)(=O)N4CCOCC4)cc3)nc12 was read as CXXC DNA block 9.7%, Menin MLL FP TR 17.8µM*, PKM2 activator 0.7% and Menin MLL FP FL -0.4.
For COc1ccc(N=C2S/C(=C\c3ccc(OCC(=O)O)cc3)C(=O)N2CCc2c[nH]c3ccccc23)cc1 the results were CXXC DNA block -27.3%, Menin MLL FP TR inconclusive, PKM2 activator 2.82µM* and Menin MLL FP FL 21.0.
`CCCCNS(=O)(=O)c1ccc2nc(SCC(=O)c3ccc(C#N)cc3)[nH]c2c1` gave CXXC DNA block -5.9%, Menin MLL FP TR 2.3%, PKM2 activator 22.4µM* and Menin MLL FP FL 4.3.
`COC(=O)/C(C)=C/CC12OC(C)(C)C3CC(C=C4C(=O)c5cc6c(c(CCC(C)(C)Cl)c5OC431)OC1(C)CCC(=C(C)C)C6C1)C2=O` (stereo unspecified) gave Menin MLL FP TR -9.8% and Menin MLL FP FL -2.3.
`COc1ccc(-c2nc(-c3ccccc3)c(NC(C)C)o2)cc1` gave Menin MLL FP TR -4.8% and Menin MLL FP FL -1.4.
For CCCN1C(=O)/C(=C/c2ccc(C)o2)SC1=Nc1ccc(OCC)cc1 the results were CXXC DNA block 11.2%, Menin MLL FP TR inconclusive, PKM2 activator 12.6µM* and Menin MLL FP FL 13.6.
`Cc1cc(C)c2c(=O)n(CC(=O)Nc3ccc(Cl)cc3)sc2n1` gave CXXC DNA block 3.2%, PKM2 activator -5.3% and Menin MLL FP FL -2.1.
Screening C/C=C\C=C/C(=O)Nc1cccc(C2=NOC3(C2)C[C@@H](C(N)=O)N(C(=O)CCCCC)C3)c1 (stereo partly specified) returned CXXC DNA block -3.4%, PKM2 activator inconclusive and Menin MLL FP FL -1.1.
For O=C(CSc1nc2ccccc2s1)N1c2ccccc2Sc2ccc(Cl)cc21 the results were CXXC DNA block 23.2%, Menin MLL FP TR 20µM*, PKM2 activator -0.1% and Menin MLL FP FL -4.2.
`Cc1ccc(C)c(NC(=O)CS(=O)(=O)c2c[nH]c3ccccc23)c1` gave CXXC DNA block 11.4%, Menin MLL FP TR 11.4%, PKM2 activator 0.8% and Menin MLL FP FL 4.4.
Screening COc1ccc(N2C(=O)CC(Sc3nnc(-c4ccccc4)o3)C2=O)cc1 (stereo unspecified) returned CXXC DNA block -10.2%, Menin MLL FP TR 12.5%, PKM2 activator 20µM* and Menin MLL FP FL 3.4.
For Cn1c(=O)n(C)c2cc(NC(=O)c3ccccc3[N+](=O)[O-])c(Br)cc21 the results were CXXC DNA block -2.3%, Menin MLL FP TR -5.3%, PKM2 activator 7.94µM* and Menin MLL FP FL -2.9.
Screening COCCN(C(=O)/C=C/c1ccccc1)c1c(N)n(Cc2ccccc2)c(=O)[nH]c1=O returned CXXC DNA block -8.3%, Menin MLL FP TR 10.9%, PKM2 activator 15.9% and Menin MLL FP FL 1.2.
COc1ccc2c(c1)O[C@@H](c1ccc3c(c1)OCO3)[C@H](OC(=O)N[C@H]1CCCc3ccccc31)C2=O was read as Menin MLL FP TR -6.9% and Menin MLL FP FL 0.4.
O=[N+]([O-])c1cccc(Cl)c1NCCNS(=O)(=O)c1ccccc1 was read as CXXC DNA block 2.1%, Menin MLL FP TR 33.3%, PKM2 activator 14.1µM* and Menin MLL FP FL 1.4.
Screening N#CC1=C(N)C2=CCCC[C@H]2[C@H](c2ccc(Br)cc2)C1(C#N)C#N returned CXXC DNA block 22.2%, Menin MLL FP TR inconclusive, PKM2 activator 7.94µM* and Menin MLL FP FL inconclusive.
`C(C#CCCCCCCCCC[n+]1ccccc1)#CCCCCCCCCC[n+]1ccccc1` gave CXXC DNA block 15.2%, Menin MLL FP TR 31.6µM*, PKM2 activator 0.0% and Menin MLL FP FL -7.2.
Screening CO/N=C(\Cn1ncc(N2CCCC2)c(Cl)c1=O)c1ccc(Cl)cc1 returned CXXC DNA block 4.3%, Menin MLL FP TR -1.3%, PKM2 activator 14.1µM* and Menin MLL FP FL 0.5.
COc1ccc(C(c2nnnn2C(C)(C)C)N2CCN(c3nc4ccccc4s3)CC2)cc1OC (stereo unspecified) was read as CXXC DNA block 4.6%, Menin MLL FP TR 4.0%, PKM2 activator 7.2% and Menin MLL FP FL 0.3.
`CCOc1ccc(S(=O)(=O)N2CCc3ccccc3C2)cc1` gave CXXC DNA block -3.6%, Menin MLL FP TR 17.8%, PKM2 activator 15.8% and Menin MLL FP FL -1.6.
O=C(NCCOC(=O)c1ccc(C(=O)OCCNC(=O)c2cccnc2)s1)c1cccnc1 was read as CXXC DNA block -3.9%, Menin MLL FP TR 1.9%, PKM2 activator 15.8µM* and Menin MLL FP FL -4.1.
`N=C(C[C@@H](O)COc1ccccc1-c1ccccc1)N1CCCCC1` gave Menin MLL FP TR -11.6%[24.8 µM] and Menin MLL FP FL -11.9.
For CCS(=O)(=O)Nc1cccc(C2=NN(C(C)=O)C(c3cccs3)C2)c1 (stereo unspecified) the results were CXXC DNA block 3.3%, Menin MLL FP TR 1.1%, PKM2 activator 14.1µM* and Menin MLL FP FL -0.7.
`CCn1c(SCC(=O)Nc2cccc(C)n2)nc2c1c(=O)n(C)c(=O)n2C` gave CXXC DNA block -5.3%, Menin MLL FP TR -21.8%, PKM2 activator -6.6% and Menin MLL FP FL -0.6.
`COc1ccc(NS(=O)(=O)c2cc3c(cc2C)NC(=O)CO3)c(OC)c1` gave Menin MLL FP TR 12.0%, PKM2 activator 6.5% and Menin MLL FP FL 0.4.
For CCOc1ccc(S(=O)(=O)N2CCN(C(=S)NCc3ccco3)CC2)cc1 the results were CXXC DNA block -0.7%, Menin MLL FP TR 7.8%, PKM2 activator 14.1µM* and Menin MLL FP FL 2.9.
For CC(C)=CC(=O)Oc1ccc(C(=O)N(C)c2ccccc2I)cc1 the results were Menin MLL FP TR 12.2% and Menin MLL FP FL -2.9.
`O=[N+]([O-])c1ccc(Sc2nnnn2-c2ccccc2)nc1` gave CXXC DNA block 18.1%, Menin MLL FP TR -1.2%, PKM2 activator 17.8µM* and Menin MLL FP FL -6.6.

Bioassay records (PubChem BioAssay)
